Measured values from PubChem BioAssay (Tox21).
Several values for one entry are separate records, joined by “and”; a condition that tells them apart may be missing. Equal entries are not always repeated. Records with an inconclusive call do not appear. The source holds several records for some structures; these can differ, active in one and inactive in another. Activity calls are given as the source filed them. Unless noted, the call rests on the fitted dose curve; in most records, active means well fitted curve in the direction sought with a large enough effect in the repeat runs; inconclusive means weak or mixed curves; inactive means no such curve, though single readings can be large; an effect the other way counts as inactive or inconclusive.

Key:
[1] = qHTS assay to identify small molecule antagonists of the vitamin D receptor (VDR) signaling pathway - cell viability counter screen (AID 743225); further: nearly all actives have a fitted effect of over 50% in size; further: potency means the concentration at half of the fitted maximal effect
How it was run: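 Read-out: CellTiter-Glo luminescence measured 30 min after reagent addition at room temperature. Cells were VDR-bla HEK 293T exposed 16 h at 37C, 5% CO2, to compound with 3 nM final calcitriol agonist.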

[2] = qHTS assay to identify small molecule agonists of the NFkB signaling pathway - cell viability counter screen (AID 1159515; calls by dose curve; further: series mostly up to about 61 µM; on the % scale 0 is the no-effect control and ±100 the full control effect; nearly all actives have a fitted effect of over 55% in size)
How it was run: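 ME-180 NFkB-bla cells, 2,000/well; overnight attach; compound 5 hr, 37 C/5% CO2; LiveBLAzer substrate 1.5 hr RT; then CellTiter-Glo in same wells, 30 min RT, luminescence read.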

[3] = qHTS assay to identify small molecule agonists of the endoplasmic reticulum stress response signaling pathway - cell viability counter screen (AID 1159517; calls by dose curve;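 further: HeLa cells carrying an ER stress response element beta-lactamase reporter; series mostly up to about 61 µM; on the % scale 0 is the no-effect control and ±100 the full control effect; nearly all actives have a fitted effect of over 50% in size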)
How it was run: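 ESRE-bla HeLa cells (1,500/well) were plated overnight at 37 C and exposed to compounds for 5 hr. After the 2 hr beta-lactamase substrate read, CellTiter-Glo went into the same wells, and luminescence was read after 30 min at room temperature.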

[4] = qHTS assay to identify small molecule antagonists of the retinoid-related orphan receptor gamma (ROR-gamma) signaling pathway - cell viability counter screen (AID 1159520); further: nearly all actives have a fitted effect of over 50% in size; further: potency means the concentration at half of the fitted maximal effect
How it was run: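 Cytotoxicity was read from cellular ATP (CellTiter-Glo luminescence) after 16 hr at 37 C with 1 uM doxycycline induction. The inducer was added 2 hr after compound transfer to Tet-on ROR gamma CHO cells.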

[5] = molecular target: Nuclear receptor ROR-gamma (Homo sapiens) (UniProt P51449); experiment: qHTS assay to identify small molecule antagonists of the retinoid-related orphan receptor gamma (ROR-gamma) signaling pathway (AID 1159521;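 further: CHO cells with doxycycline inducible ROR-gamma driving an RORE luciferase reporter; top concentration of the series differs between compounds; on the % scale 0 is the no-effect control and ±100 the full control effect; nearly all actives have a fitted effect of over 50% in size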)
How it was run: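 CHO Tet-on RORγ, RORE-luc reporter. Cpd 2 h pre-incubation, then dox hyclate 1 uM final, 16 h, 37 C/5% CO2. ONE-Glo luminescence; decrease = antagonist.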

[6] = qHTS assay to identify small molecule agonists of the AP-1 signaling pathway - cell viability counter screen (AID 1159525; calls by dose curve; further: nearly all actives have a fitted effect of over 55% in size; further: potency means the concentration at half of the fitted maximal effect)
How it was run: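 Intracellular ATP by Cell Titer Glo luminescence (30 min, RT) in the same ME-180 AP-1-bla wells after the 5 h compound exposure at 37 °C. Normalised to tetra n-octyl ammonium bromide and DMSO controls.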

[7] = qHTS assay to identify small molecule agonists of the AP-1 signaling pathway (AID 1159526; calls by dose curve; further: on the % scale 0 is the no-effect control and ±100 the full control effect)
[8] = molecular target: Retinoic acid receptor RXR-alpha (Homo sapiens) (UniProt P19793); experiment: qHTS assay to identify small molecule agonists of the RXR signaling pathway (AID 1159527; calls by dose curve; further: on the % scale 0 is the no-effect control and ±100 the full control effect; nearly all actives have a fitted effect of over 35% in size)
Retinoic acid receptor RXR-alpha (Homo sapiens), sequence (P19793 whole entry, looked up): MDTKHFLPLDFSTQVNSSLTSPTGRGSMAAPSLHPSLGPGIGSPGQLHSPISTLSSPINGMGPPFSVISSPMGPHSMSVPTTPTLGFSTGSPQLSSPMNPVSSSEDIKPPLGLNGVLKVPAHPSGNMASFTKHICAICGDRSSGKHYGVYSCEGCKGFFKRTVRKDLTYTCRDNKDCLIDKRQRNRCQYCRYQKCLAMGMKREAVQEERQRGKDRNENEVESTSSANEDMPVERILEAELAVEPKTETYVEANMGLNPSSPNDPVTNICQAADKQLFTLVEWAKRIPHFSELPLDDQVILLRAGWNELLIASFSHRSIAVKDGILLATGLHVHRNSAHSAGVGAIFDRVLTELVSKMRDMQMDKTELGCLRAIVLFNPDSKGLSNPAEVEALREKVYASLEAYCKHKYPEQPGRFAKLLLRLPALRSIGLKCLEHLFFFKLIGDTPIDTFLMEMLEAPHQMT
How it was run: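 Read-out: beta-lactamase FRET ratio (405 nm excitation, 460 and 530 nm emission) after 2 hr substrate loading at room temperature. Cells were RXR-alpha-UAS-bla HEK 293T treated with compounds for 16 hr in 2% charcoal-stripped FBS medium.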

[9] = qHTS assay to identify small molecule antagonists of the retinoic acid receptor (RAR) signaling pathway (AID 1159552; further: nearly all actives have a fitted effect of over 50% in size; further: potency means the concentration at half of the fitted maximal effect)
How it was run: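 Cells of the C3RL4 line were seeded, incubated overnight, then dosed with compounds in DMSO followed immediately by retinol (1 uM final). Six hours later luciferase detection reagent went in; signal was measured after 30 min at RT.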

[10] = qHTS assay to identify small molecule agonists of the retinoic acid receptor (RAR) signaling pathway (AID 1159553); further: on the % scale 0 is the no-effect control and ±100 the full control effect
How it was run: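 RARE-luc C3RL4 cells; overnight attachment 37 C/5% CO2; compound (DMSO) 6 hr; luciferase reagent, 30 min RT; luminescence read-out.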

[11] = qHTS assay to identify small molecule agonists of the endoplasmic reticulum stress response signaling pathway (AID 1159516; active means well fitted activation curve with a large enough effect in the signal ratio in the repeat runs, not every such curve was filed as active; the % refers to the signal ratio; further: on the % scale 0 is the no-effect control and ±100 the full control effect)
How it was run: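 HeLa ESRE-bla reporter line; cpd 5 h, 37 C/5% CO2; LiveBLAzer B/G FRET substrate 2 h RT; ex 405, em 460/530 nm.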

[12] = qHTS assay to identify small molecule agonists of the RXR signaling pathway - cell viability counter screen (AID 1159529); further: nearly all actives have a fitted effect of over 50% in size; further: potency means the concentration at half of the fitted maximal effect
How it was run: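 HEK 293T RXRa-bla cells, 2% CS-FBS; 5 h settle; cpd 16 h 37 C, 5% CO2; CellTiter-Glo 30 min RT, luminescence. Tetraoctyl ammonium bromide as positive control.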

[13] = qHTS assay to identify small molecule antagonists of the retinoid acid receptor (RAR) signaling pathway - cell viability counter screen (AID 1159551); further: nearly all actives have a fitted effect of over 35% in size; further: potency means the concentration at half of the fitted maximal effect
How it was run: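 C3RL4 RARE-luciferase line; cpds + retinol 1 uM final, 6 h, 37 C/5% CO2; CellTiter-Glo ATP luminescence, 30 min RT.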

[14] = qHTS assay to identify small molecule antagonists of the estrogen related receptor (ERR) signaling pathway - cell viability counter screen (AID 1224818); further: series mostly up to about 46 µM; on the % scale 0 is the no-effect control and ±100 the full control effect
How it was run: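 Fluorescence from CellTiter-Fluor, read 30 min after reagent addition at 37 C, measured viability of ERR cells exposed to compounds for 17.5 h. Cells had settled 6 h before dosing.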

O=c1[nH]c2ccccc2n1C1CCNCC1
inactive: Potency [1] | outcome [2] | Potency [3] | Potency [4] | Potency [5] | Potency [6] | outcome [7] | Potency [8] | Potency [9] | Potency [10]

CS(=O)(=O)c1ccc(C(=O)C2C(=O)CCCC2=O)c(Cl)c1COCC(F)(F)F
inactive: Potency [1] | outcome [2] | outcome [11] | Potency [3] | Potency [4] | Potency [5] | outcome [7] | Potency [8] | Potency [12] | Potency [13] | Potency [9] | Potency [10]

O=C(O)c1c(Cl)ccc2cc(Cl)cnc12
inactive: Potency [1] | outcome [2] | Potency [3] | Potency [4] | Potency [5] | Potency [6] | outcome [7] | Potency [8] | Potency [13] | Potency [9] | Potency [10]

CC(=O)CN(CC(C)=O)N=O
inactive: Potency [1] | outcome [2] | outcome [11] | Potency [3] | Potency [4] | Potency [5] | Potency [6] | outcome [7] | Potency [8] | Potency [12] | Potency [9] | Potency [10]

C=CC=O
inactive: Potency [1] | outcome [2] | Potency [4] | Potency [5] | outcome [7] | Potency [12] | Potency [13] | Potency [9] | Potency [10]

CCOC(=O)C(Cl)Cc1cc(-n2nc(C)n(C(F)F)c2=O)c(F)cc1Cl (centres undefined)
inactive: Potency [1] | outcome [2] | outcome [11] | Potency [3] | Potency [4] | Potency [5] | Potency [6] | outcome [7] | Potency [12] | Potency [13] | Potency [10]

CNC(=O)NC(O)C(Cl)(Cl)Cl (centres undefined)
inactive: Potency [1] | outcome [11] | Potency [3] | Potency [4] | Potency [5] | Potency [6] | outcome [7] | Potency [12] | Potency [13] | Potency [9] | Potency [10]

CC(C)N(Cc1ccccc1)C(=O)C(C)(C)C
inactive: Potency [1] | outcome [11] | Potency [3] | Potency [4] | Potency [5] | Potency [6] | outcome [7] | Potency [8] | Potency [12] | Potency [13] | Potency [9] | Potency [10]

Oc1ccc(Cc2ccc(O)cc2)cc1
inactive: Potency [1] | outcome [2] | Potency [3] | Potency [4] | Potency [5] | Potency [6] | outcome [7] | Potency [8] | Potency [12] | Potency [13] | Potency [9]

COC(=O)[C@@H](N)CCCN/C(N)=N/[N+](=O)[O-]
inactive: Potency [1] | outcome [11] | Potency [4] | Potency [5] | Potency [6] | outcome [7] | Potency [8] | Potency [12] | Potency [13] | Potency [9] | Potency [10]

CC(=O)OCC1=C(C(=O)O)N2C(=O)[C@@H](N)[C@H]2SC1
inactive: Potency [1] | outcome [11] | Potency [3] | activity, negative = cytotoxicity [4] 5.7% [at 19 µM] | activity change, negative = inhibition [5] 30.2% [at 19 µM] | viability change, negative = cytotoxic [6] -1.2% [at 15.8 µM] | activation [7] 4.04% [at 15.8 µM] | activation [8] -0.797% [at 15.8 µM] | activity change, negative = cytotoxicity [12] -9.25% [at 15.8 µM] | activity, negative = inhibition [9] -17.1% [at 19 µM] | Potency [10]

Brc1c(Br)c(Br)c(Br)c(Br)c1Br
inactive: activity, negative = cytotoxic [2] -11.1% [at 6.95 µM] | activation [11] -0.555% [at 6.95 µM] | activity, negative = cytotoxicity [4] 1.32% [at 8.39 µM] | activity change, negative = inhibition [5] 19.7% [at 8.39 µM] | viability change, negative = cytotoxic [6] -3.27% [at 6.97 µM] | activation [7] -7% [at 6.97 µM] | activation [8] 13.1% [at 6.98 µM] | activity change, negative = cytotoxicity [12] 7.53% [at 6.97 µM] | activity change, negative = cytotoxicity [13] -4.22% [at 8.39 µM] | activity, negative = inhibition [9] -18.1% [at 8.39 µM] | activation [10] -2.33% [at 8.36 µM]

CC(C)c1ccc(O)cc1
inactive: outcome [2] | outcome [11] | Potency [3] | Potency [4] | Potency [5] | Potency [6] | outcome [7] | Potency [8] | Potency [13] | Potency [9] | Potency [10]

C#CC(C)(C)O
inactive: Potency [1] | outcome [2] | Potency [3] | Potency [4] | Potency [5] | Potency [6] | outcome [7] | Potency [9] | Potency [10]

[P]#[In]
inactive: Potency [1] | outcome [11] | Potency [3] | Potency [4] | Potency [5] | Potency [6] | outcome [7] | Potency [8] | Potency [13] | Potency [9] | Potency [10]

CC[C@H](N)c1ccccc1
inactive: Potency [1] | outcome [11] | Potency [3] | Potency [4] | Potency [5] | Potency [6] | outcome [7] | Potency [8] | Potency [12] | Potency [13] | Potency [9] | Potency [10]

O=C1C2CC=CCC2C(=O)N1SC(Cl)(Cl)Cl (centres undefined)
inactive and 48.2 µM (active): Potency [6]
inactive and 26.9 µM (active): Potency [13]
inactive and 5.36 µM (active): Potency [9]
inactive and 24.1 µM (active): Potency [12]
inactive and 21.5 µM (active): Potency [1]
inactive and 1.9 µM (active): Potency [4]
inactive: outcome [2] | outcome [11] | Potency [3] | Potency [8] | Potency [10]

CN(C)CCN(C)C
inactive: outcome [2] | outcome [11] | Potency [3] | Potency [4] | Potency [5] | Potency [6] | outcome [7] | Potency [12] | Potency [13] | Potency [9] | Potency [10]

CCN(CC)CCOC(=O)C(O)(c1ccccc1)c1ccccc1
inactive: Potency [1] | outcome [11] | Potency [3] | Potency [4] | Potency [5] | outcome [7] | Potency [8] | Potency [12] | Potency [13] | Potency [9] | Potency [10]

CCCOC(=O)Cc1ccc(OCC(=O)N(CC)CC)c(OC)c1
inactive: Potency [1] | outcome [11] | Potency [3] | Potency [4] | Potency [5] | Potency [6] | outcome [7] | Potency [8] | Potency [12] | Potency [13] | Potency [9] | Potency [10]

CCOC(=O)CC(SP(=S)(OC)OC)C(=O)OCC (centres undefined)
inactive: outcome [2] | outcome [11] | Potency [3] | Potency [4] | Potency [5] | outcome [7] | Potency [13] | outcome [14]

O=C/C=C/c1ccco1
inactive: Potency [1] | outcome [2] | outcome [11] | Potency [3] | Potency [4] | Potency [5] | Potency [6] | outcome [7] | Potency [8] | Potency [13] | Potency [9] | Potency [10]

CCC(C)(C#N)N=NC(C)(C#N)CC (centres undefined)
inactive: Potency [1] | outcome [2] | Potency [3] | Potency [4] | Potency [5] | outcome [7] | Potency [12] | Potency [13] | Potency [9] | Potency [10]

O=C1CC(=O)NC(=O)N1
inactive: Potency [1] | outcome [2] | outcome [11] | Potency [4] | Potency [5] | Potency [6] | outcome [7] | Potency [12] | Potency [13] | Potency [9] | Potency [10]

Clc1cc2c(cc1Cl)Oc1cc(Cl)c(Cl)cc1O2
inactive: viability change, negative = cytotoxic [1] 2.97% [at 0.281 µM] | activity, negative = cytotoxic [2] -0.991% [at 0.281 µM] | activation [11] -5.12% [at 0.281 µM] | activity change, negative = cytotoxicity [3] -1.54% [at 0.281 µM] | activity, negative = cytotoxicity [4] 0.49% [at 0.349 µM] | activity change, negative = inhibition [5] 16.4% [at 0.35 µM] | viability change, negative = cytotoxic [6] -6.16% [at 0.29 µM] | activation [7] 0.434% [at 0.29 µM] | activation [8] 5.21% [at 0.29 µM] | activity change, negative = cytotoxicity [12] -1.01% [at 0.29 µM] | activity change, negative = cytotoxicity [13] 3.92% [at 0.349 µM] | activity, negative = inhibition [9] -3.48% [at 0.349 µM] | activation [10] -1.63% [at 0.338 µM]

O=C(Cl)c1ccccc1
inactive: Potency [1] | outcome [2] | outcome [11] | Potency [4] | Potency [5] | outcome [7] | Potency [8] | Potency [13] | Potency [9] | Potency [10]
